Only a selection was taken, and hits are over-represented in it overall.
SF1 inhibitor: inhibitors of human nuclear receptor SF-1. Q13285. CHO-K1 Gal4-SF-1 LBD luciferase reporter. inhibition, % at 10 µM. 65,000 tested, 0.55% active;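 active = inhibition above the mean inhibition of all tested compounds plus 3 SD, cut at about 48% in these data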;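 note: 0% = SF-1 transfected cells with DMSO and 100% = mock-transfected cells lacking SF-1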
Target sequence (Q13285 whole entry, looked up, the tested form may be a part): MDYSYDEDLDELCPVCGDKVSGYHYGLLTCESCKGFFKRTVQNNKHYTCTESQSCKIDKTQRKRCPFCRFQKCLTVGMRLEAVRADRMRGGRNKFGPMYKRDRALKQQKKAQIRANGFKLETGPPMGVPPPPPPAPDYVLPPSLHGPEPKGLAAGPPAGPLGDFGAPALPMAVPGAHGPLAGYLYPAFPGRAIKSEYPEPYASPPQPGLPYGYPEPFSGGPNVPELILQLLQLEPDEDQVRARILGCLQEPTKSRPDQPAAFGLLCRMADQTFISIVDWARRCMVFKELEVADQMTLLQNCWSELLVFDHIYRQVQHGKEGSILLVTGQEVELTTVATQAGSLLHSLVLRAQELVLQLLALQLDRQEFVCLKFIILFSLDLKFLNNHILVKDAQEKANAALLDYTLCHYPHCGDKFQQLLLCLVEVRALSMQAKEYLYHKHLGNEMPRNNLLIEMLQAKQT
An asterisk follows results filed as active.

SMILES | SF1 inhibitor
Cc1cnc(NC(=O)CSc2nnc(-c3ccccc3)o2)s1 | -88
Cc1ccc(-c2cc(C(=O)N3CCCC3)no2)cc1 | 51*
CNc1ccccc1-n1ccc(-c2ccccc2)n1 | -18
O=C(c1ccccc1)c1ccccc1C(=O)N1CCOCC1 | 22
CC1(c2ccccc2)NC(=O)N(CCN2C(=O)c3ccccc3C2=O)C1=O (centres undefined) | -3
CCn1c(C)nc2cc(-c3nc4n(n3)Cc3ccccc3-4)ccc21 | 96*
Nc1c(C(=O)Nc2ccc(Cl)cc2)oc2ccccc12 | -106
COc1ccc(OC)c(S(N)(=O)=O)c1 | -13
CC(C)c1nnc(NC(=O)C2CCN(c3nc4ccccc4s3)CC2)s1 | -18
C/C(NCc1cccnc1)=C(\C#N)C(=O)NCc1ccccc1 | 5
COc1ccc(NC(=O)N2CCCC(c3nc(-c4ccc(C(C)C)cc4)no3)C2)cc1 (centres undefined) | 59*
Oc1ccc(-c2nnc(SCC3CCCCC3)o2)cc1 | -64
CC(=O)c1c(NCCc2ccccc2)cc(C)oc1=O | 8
Cc1cc2c(cc1C)NC1(C(=O)Nc3ccccc31)C1=C(CC(C)(C)CC1=O)N2 (centres undefined) | -16
NC(=O)C1CCN(CCC(=O)Nc2cccc(Cl)c2)CC1 | 0
COc1ccc(C)cc1NC(=O)NC1CCN(Cc2ccccc2)CC1 | -1
Cc1cc(/C=c2/sc3nc4ccccc4n3c2=O)c(C)n1-c1ccccn1 | 85*
COc1ccc(CNC(=O)C2CCCN(S(=O)(=O)c3cnc[nH]3)C2)cc1 (centres undefined) | -5
Cc1oc2cc3c(C(=O)OCCN(C)C)c(C)oc3cc2c1C(=O)OCCN(C)C | 79*
Cc1cccc(NC(=O)c2cc3ccccc3c(=O)o2)n1 | -65
CC1CCN(C(=O)C2Cc3ccccc3CN2S(=O)(=O)c2ccc(F)cc2)CC1 (centres undefined) | -6
O=S(=O)(Nc1cccc(C(F)(F)F)c1)c1cccnc1 | 5
Cn1cccc1C(=O)OCc1cc(Cl)cc2c1OCOC2 | -60
O=C(NCC(c1cccnc1)N1CCN(c2ccc(F)cc2)CC1)c1ccc2c(c1)OCO2 (centres undefined) | 17
Nc1cccc(-c2nc3ccc(N)cc3s2)c1 | 61*
SMILES | SF1 inhibitor
Cc1cc(O)c(C2(C(F)(F)F)NCCNC2=O)cc1C (centres undefined) | 14
CCOC(=O)c1ccc(NC(=O)N(CC)CC)cc1 | -63
CN1/C(=C/C(=O)c2nc(S(C)(=O)=O)ncc2Cl)C(C)(C)c2ccccc21 | 61*
Cc1ccc2c(c1)C(N1CCCC1=O)CC(c1ccco1)N2 (centres undefined) | -58
Cc1cnc(NC(=O)CSc2nnc(COc3c(C)cccc3C)o2)s1 | 1
COC(=O)c1nn(-c2ccc(-c3ccccc3)cc2)cc1O | 56*
C/C=C/c1ccc(OC)c(OC(C)=O)c1 | 7
O=C(CCCSc1nc2ccccc2[nH]1)NC1=NCCS1 | 12
Cc1cc(NO)nc(-c2ccc(Br)cc2)n1 | -64
O=C(NCCCn1ccnc1)c1cc(-c2cccs2)on1 | -67
COc1cccc(NC(=O)N2CCN(c3cccc(C)c3)C(C)C2)c1 (centres undefined) | -2
Cc1nn(Cc2ccccc2Cl)c2sc(C(=O)OC3CCCC3=O)cc12 (centres undefined) | 2
c1ccc(OCCSc2nnnn2-c2ccccc2)cc1 | -63
Cc1csc(NC(=O)Cc2nn(C)c(=O)c3ccccc23)n1 | 54*
CCOc1ccc(-c2cc(CCCC(=O)NCCc3ccc(OC)c(OC)c3OC)no2)cc1 | 52*
Cc1cc(NC(=O)c2noc3c2CCCCC3)no1 | -39
Cc1onc(-c2ccccc2)c1C(=O)Nc1cccc(C#N)c1 | -2
Cn1c(=O)c2c(nc(SCCN3CCOCC3)n2Cc2ccc(Cl)cc2)n(C)c1=O | 4
O=C(O)c1oc2ccccc2c1CN1CCN(c2ccccc2)CC1 | -14
O=C(NCC1CCCO1)c1ccc2nc(N3CCCCC3)sc2c1 (centres undefined) | -54
COc1ccc(OC)c(NC(=O)CSc2nnc(CNc3ccc(F)cc3)o2)c1 | -10
Cc1ccc2[nH]c3c(N4CCN(Cc5ccc6c(c5)OCO6)CC4)ncnc3c2c1 | 73*
COc1ccc(C(CC(=O)Nc2nccs2)n2cccc2)cc1 (centres undefined) | -55
O=c1cc(CSc2nnc(-c3ccccc3)o2)c2ccccc2[nH]1 | 8
COc1ccc2c(c1)c(C(=O)CNc1nc(C)cs1)c(C)n2C | 6
SMILES | SF1 inhibitor
CC1CCN(CCCNC(=O)c2ccc(CS(=O)(=O)Cc3ccccc3F)o2)CC1 | -8
CCOC(=O)c1cnn(-c2nc(SC)nc3sc4c(c23)CCC4)c1N | -3
COC(=O)c1c(N)n(-c2cc(OC)cc(OC)c2)c2nc3ccccc3nc12 | 3
Cc1ccc(N=Cc2ccc[nH]2)c(O)c1 | -9
O=C(Nc1nc(-c2ccc3c(c2)OCO3)cs1)C1CC1 | -51
Cn1c(-n2c(-c3ccco3)nc3ccccc3c2=O)nc2ccccc21 | 15
O=C(CSc1nnc(Cc2cc(=O)[nH]c(=O)[nH]2)n1-c1ccc(F)cc1)N1CCCCC1 | 3
O=C(CN1C(=O)CCSc2ccccc21)Nc1cccc(F)c1 | 0
Cc1ccc(S(=O)(=O)N(CC(=O)NCc2ccncc2)C2CCCCC2)cc1 | -9
CCn1c2ccccc2c2cc(Nc3cc(C)nc4ncnn34)ccc21 | 70*
COc1ccccc1N1CCN(C(=O)c2ccc(S(=O)(=O)N3CCCC3)cc2)CC1 | -10
O=C(CN1C(=O)CSC1=O)Nc1ccc(F)c(F)c1F | 4
COc1ccc(S(=O)(=O)NCCC(=O)NCc2ccccc2)cc1 | -1
Cc1nc2cc(Cl)c(Cl)cc2nc1C | -64
O=C(N(c1ccccc1)c1ccccc1)n1ccnc1 | 10
C(=N\n1cnnc1)/c1cn(Cc2ccccc2)c2ccccc12 | 6
COc1ccc(-c2cc(C(=O)N3CCCCC3)no2)cc1OC | -77
CSCC[C@H](NC(=O)NCCC1=CCCCC1)C(=O)O | -9
N#CC(C#N)=c1ccc2c(c1)NC1(CCCCC1)N=2 | 65*
CCN1C(=O)c2ccccc2S(=O)c2ccc(C(=O)NCCCN3CCCC3=O)cc21 (centres undefined) | -33
CCCCCOc1ccc(CN2CCOCC2)cc1Cl | -61
Cc1cc(N2CCN(c3nc4ccccc4s3)CC2)n2ncnc2n1 | 55*
O=c1nc(N2CCOCC2)ccn1Cc1ccc(Br)cc1 | 7
CC(OC(=O)CNC(=O)c1ccc2c(c1)OCO2)C(=O)NCCC1=CCCCC1 (centres undefined) | 0
Cc1cc(-c2ccccc2)nc(N2CCC(C(=O)NC(C)C)CC2)n1 | -97
SMILES | SF1 inhibitor
CCN(CC)c1ccc(-c2nn3c(-c4cccnc4)nnc3s2)cc1 | 7
O=C(OCc1nc2ccccc2s1)C1CCN(C2=NS(=O)(=O)c3ccccc32)CC1 | -53
c1ccc(-c2csc(Nc3cccnc3)n2)nc1 | -57
COc1ccccc1-c1nnc2sc(-c3ccc(N(C)C)cc3)nn12 | 64*
COc1cccc(Cn2c(NCc3ccco3)nc3c2c(=O)n(C)c(=O)n3C)c1 | 63*
COc1nc(Nc2nc3ccccc3c(=O)[nH]2)nc2ccc(C)cc12 | 76*
COc1cc(C2C(C#N)=C(C)NC3=C2C(=O)c2ccccc23)cc(OC)c1OC (centres undefined) | 82*
O=C(NC1CCCCC1)c1ccc(S(=O)(=O)N2CCCCC2)cc1 | -14
CC(NC(=O)c1ccco1)C(=O)OCc1cccc(Cl)c1 (centres undefined) | -8
CCOc1ccc2nc(N3CCCCCC3)sc2c1 | -58
O=C(Cn1nc(Cc2ccncc2)c2ccccc2c1=O)N1CCc2ccccc2C1 | 12
O[C@@H]1C2CCCC1[C@]1(O)CCCCC1C2 (some centres undefined) | 12
COc1ccc2[nH]c(=O)c(CN(C(=O)COc3ccccc3)C(C)C)cc2c1 | -4
Cc1ccc2oc3c(c(=O)c2c1)C(c1cccc(O)c1)N(c1ccccn1)C3=O (centres undefined) | 17

Source: PubChem (The Scripps Research Institute Molecular Screening Center)
